In all, about 40,000 compounds went through this assay and about 1,400 (3.5%) were called active.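 Rule for the calls: active = any of four per-well response measures lying three or more SD from its plate-wide compound average, in either direction; inactive = the rest, inconclusive results apart.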 Shown is part of a subset that was picked to be rich in actives.
What follows are molecules tested against Voltage-dependent calcium channel gamma-2 subunit (Mus musculus) + Glutamate receptor 2 (Rattus norvegicus) (UniProt O88602+P19491) (assay: modulators of GluA2-stargazin AMPA receptor complexes, primary screen, cell-based, membrane potential dye (AID 1259245)). Settings: HEK293 GluA2+stargazin, membrane potential dye (FDSS), glutamate EC50, at 30 µM, hits were called plate by plate, in both directions; compound max-min signal: compound-alone response (agonism); glutamate slope, % of max: measured here: glutamate response slope, % max.
Chain of Voltage-dependent calcium channel gamma-2 subunit (Mus musculus) + Glutamate receptor 2 (Rattus norvegicus) (O88602 whole entry, looked up): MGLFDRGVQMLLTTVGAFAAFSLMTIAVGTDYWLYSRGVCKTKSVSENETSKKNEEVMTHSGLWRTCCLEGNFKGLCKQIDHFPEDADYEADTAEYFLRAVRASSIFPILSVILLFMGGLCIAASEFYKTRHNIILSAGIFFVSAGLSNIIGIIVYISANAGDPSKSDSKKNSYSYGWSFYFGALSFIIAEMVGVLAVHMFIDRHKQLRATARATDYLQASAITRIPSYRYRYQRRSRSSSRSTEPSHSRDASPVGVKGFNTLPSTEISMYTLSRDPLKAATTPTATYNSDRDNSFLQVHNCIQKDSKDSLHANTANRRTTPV
Chain of Voltage-dependent calcium channel gamma-2 subunit (Mus musculus) + Glutamate receptor 2 (Rattus norvegicus) (P19491 whole entry, looked up): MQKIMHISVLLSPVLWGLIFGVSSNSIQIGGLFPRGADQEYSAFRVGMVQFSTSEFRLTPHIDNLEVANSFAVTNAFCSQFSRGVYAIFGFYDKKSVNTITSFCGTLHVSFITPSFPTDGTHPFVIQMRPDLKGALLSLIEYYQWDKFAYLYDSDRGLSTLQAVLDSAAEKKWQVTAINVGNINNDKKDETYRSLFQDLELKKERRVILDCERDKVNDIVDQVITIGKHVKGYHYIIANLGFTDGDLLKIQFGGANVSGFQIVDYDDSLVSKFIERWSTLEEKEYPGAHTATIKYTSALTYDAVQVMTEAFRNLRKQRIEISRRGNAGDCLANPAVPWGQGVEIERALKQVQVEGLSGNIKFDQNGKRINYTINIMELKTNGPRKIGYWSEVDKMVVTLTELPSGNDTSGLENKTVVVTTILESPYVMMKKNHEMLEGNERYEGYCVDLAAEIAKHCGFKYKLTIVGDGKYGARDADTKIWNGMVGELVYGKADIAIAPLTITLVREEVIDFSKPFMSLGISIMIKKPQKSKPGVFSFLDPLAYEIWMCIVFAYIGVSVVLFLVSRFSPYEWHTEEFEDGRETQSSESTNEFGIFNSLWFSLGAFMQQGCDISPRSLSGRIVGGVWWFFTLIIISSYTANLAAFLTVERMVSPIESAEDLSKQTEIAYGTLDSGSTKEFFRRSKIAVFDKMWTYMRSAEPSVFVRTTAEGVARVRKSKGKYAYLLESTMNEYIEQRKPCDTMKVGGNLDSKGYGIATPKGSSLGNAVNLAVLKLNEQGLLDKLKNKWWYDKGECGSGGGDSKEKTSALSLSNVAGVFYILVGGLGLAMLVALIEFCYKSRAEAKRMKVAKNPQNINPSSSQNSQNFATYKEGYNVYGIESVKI

SMILES | compound max-min signal | glutamate response, % of max | glutamate slope, % of max [%]
COCCn1c(=NC(=O)c2cc(C)no2)sc2cc(SC)ccc21 | 0.152 | 31.8% (inactive) | 54.7
CCOc1ccccc1C(=O)N1CCN(c2ccc(-c3ccccn3)nn2)CC1 | 0.189 | 31.9% (active) | 43.1
O=S(=O)(NCC1(c2cccs2)CC1)c1ccc(OC(F)(F)F)cc1 | 0.153 | 0.436% (active) | 9.92
O=[N+]([O-])c1cccc(S(=O)(=O)NCC(c2cccs2)N2CCOCC2)c1 (stereo not drawn) | 0.129 | 23.5% (active) | 44.4
CC(C)c1ccccc1NC(=O)Cc1csc(NC(=O)c2ccc(=O)[nH]c2)n1 | 0.062 | 20.3% (inactive) | 41.8
Cc1nn(CCNC(=O)c2cccc([N+](=O)[O-])c2)c(C)c1Cl | 0.133 | 50.5% (inactive) | 65.4
COc1cc(CN2CCN(c3nccn3C)CC2)cc(OC)c1 | 0.0438 | 12.8% (inactive) | 27.6
CC(NC(=O)C12CC3CC(CC(C3)C1)C2)C(=O)N/N=C/c1ccc([N+](=O)[O-])o1 (stereo not drawn) | 0.133 | 27.9% (inactive) | 52.7
CC(C)C(=O)Nc1ccc(SCC(=O)c2ccccc2)nn1 | 0.113 | 25.4% (inactive) | 42.3
O=C(NCCCN1CCCC1=O)C(=O)Nc1c2c(nn1-c1cccc(Cl)c1)CSC2 | 0.0244 | 21.6% (inactive) | 47
Cc1cc(N(C)C)nc(-n2cc([N+](=O)[O-])cn2)n1 | 0.178 | 35.4% (active) | 63.4
COc1ccc(-n2nnc3c(N4CCN(C(=O)C(C)Oc5ccccc5)CC4)ncnc32)cc1 (stereo not drawn) | 0.0918 | 83.4% (active) | 124
COc1cccc(C(=O)Nc2nnc(-c3ccc(OC)c(OC)c3)o2)c1 | 0.128 | 35.2% (inactive) | 53.9
COc1cccc(C(CNC(=O)c2ccc(OC(C)C)cc2)N2CCOCC2)c1 (stereo not drawn) | 0.0693 | 22.5% (inactive) | 42.1
COc1ccc(-n2nnnc2SC(C)C(=O)Nc2ccccc2Cl)cc1 (stereo not drawn) | 0.0851 | 29.7% (inactive) | 55.7
COc1ccc(SCCC(=O)N2CCN(c3nc4ccc(F)cc4s3)CC2)cc1 | 0.0995 | 50.5% (inactive) | 60.6
CCc1cccc(CC)c1NC(=O)Cn1nc(-c2ccco2)c2sc(N3CCCCC3)nc2c1=O | 0.0682 | 31.2% (inactive) | 54.8
COc1ccc(S(=O)(=O)NCC(c2ccsc2)N2CCCCCC2)cc1F (stereo not drawn) | 0.168 | 17.6% (active) | 30.2
Cc1cc(NC(=O)C(C)Oc2ccccc2)n(-c2nc3c(cnn3-c3ccc(C)c(C)c3)c(=O)[nH]2)n1 (stereo not drawn) | 0.407 | 19.4% (active) | 19.7
O=C(CCCS(=O)(=O)c1ccc(F)cc1)Nc1cccc2c1C(=O)NC2=O | 0.0985 | 41.1% (inactive) | 66.5
CSc1ccccc1C(=O)NCC(C)(O)C1CC1 (stereo not drawn) | 0.0943 | 38.3% (inactive) | 57.1
O=C(Nn1cnc2c(cnn2-c2cccc(Cl)c2)c1=O)c1ccc(-c2ccccc2)cc1 | 0.0867 | 36% (inactive) | 64
Cc1noc(C2CN(S(=O)(=O)c3ccc(Cl)cc3)C2)n1 | 0.142 | 44.3% (inactive) | 70.8
O=C(/C=C/c1ccccc1)Nc1ccc(CC(=O)N2CCCC2)cc1 | 0.119 | 31.3% (inactive) | 65.4
O=C(NCc1ccsc1)c1c(F)cccc1F | 0.0794 | 28.8% (inactive) | 48.6
COc1ccc(S(=O)(=O)Nc2ccc(N3CCCCS3(=O)=O)cc2)cc1F | 0.0701 | 25.7% (inactive) | 44.9

SMILES | compound max-min signal | glutamate response, % of max | glutamate slope, % of max [%]
COc1ccc(Cl)cc1NC(=O)NCC#CCN1CCc2ccccc2C1 | 0.108 | 30.6% (inactive) | 53.9
CC(Oc1ccccc1)C(=O)N1CCN(c2ncnc3c2nnn3-c2ccc(Cl)cc2)CC1 (stereo not drawn) | 0.0923 | 46% (inactive) | 58.4
Cc1ccc(-n2ncc3c(=O)n(CC(=O)N4CCc5ccccc54)cnc32)cc1C | 0.12 | 54.7% (inactive) | 80.7
CCOCCn1c(=O)c2c(nc3n2CCCN3c2ccc(Br)cc2)n(C)c1=O | 0.127 | 46.2% (inactive) | 67.4
O=C(NCC1CCN(Cc2ccsc2)CC1)C(=O)Nc1ccon1 | 0.08 | 38.4% (inactive) | 57.1
O=C(Nc1cc(-c2ccco2)nn1-c1nc(-c2ccccc2)cc(=O)[nH]1)c1ccco1 | 0.115 | 35.5% (inactive) | 53.1
COc1ccc2sc(N(CC3CCCO3)C(=O)C3CCCC3)nc2c1 (stereo not drawn) | 0.117 | 20% (inactive) | 33.1
CCSc1ccccc1C(=O)N1CCN(c2ccc(-c3ccccn3)nn2)CC1 | 0.198 | 34.1% (active) | 45
Cc1cc(C)n(CCNC(=O)/C=C/c2cccs2)n1 | 0.131 | 25.6% (inactive) | 56.8
O=C(CCCc1ccccc1)N1CCN(c2ccc3nnc(-c4ccco4)n3n2)CC1 | 0.203 | 48.1% (inactive) | 68.2
Cn1nnc2c(N3CCN(C(=O)c4cc5ccccc5o4)CC3)ncnc21 | 0.0567 | 24.9% (inactive) | 41.7
COc1ccc(CC(=O)NCCOc2cc(C)cc(C)c2)cc1OC | 0.0873 | 52% (inactive) | 63.4
COc1ccc(C(=O)NCCOc2ccc(-c3ccc(F)cc3)nn2)c(OC)c1 | 0.0424 | 40.3% (inactive) | 60.6
COc1ccc([N+](=O)[O-])cc1NC(=O)c1ccno1 | 0.13 | 15.2% (inactive) | 32.1
CC(=O)N1CCN(c2ccnc3c2c(=O)n(CC(=O)NCc2ccco2)c(=O)n3C)CC1 | 0.103 | 49.5% (inactive) | 74.3
O=C(NCc1ccc2c(c1)OCO2)c1ccc(=O)[nH]n1 | 0.05 | 25.6% (inactive) | 54.3
COc1cccc(CNC(=O)CSc2ccc(NC(=O)c3cccc(F)c3)nn2)c1 | 0.0911 | 24.2% (inactive) | 47.4
COc1ccc(S(=O)(=O)Nc2ccc3c(c2)CCCN3S(C)(=O)=O)cc1C | 0.0764 | 41% (inactive) | 56.8
COc1cc(NC(=O)CSC2=NC3(CCCC3)N=C2c2ccccc2)cc(OC)c1 | 0.0812 | 57.8% (active) | 80.4
CCOC(=O)c1csc(NC(=O)Cn2cnc(C)cc2=O)n1 | 0.0863 | 36.3% (inactive) | 51.4
Cc1ccc(NC(=O)Cn2nc(-c3ccco3)c3sc(N4CCOCC4)nc3c2=O)c(C)c1 | 0.131 | 34% (active) | 56.8
CCOC(=O)C(CC)Sc1ccnc2c1c(=O)n(C)c(=O)n2C (stereo not drawn) | 0.0572 | 21.5% (inactive) | 49.8
CCOc1ccc2nc(NC(=O)c3ccc(S(=O)(=O)N(C)C)o3)sc2c1 | 0.115 | 31.5% (inactive) | 54.4
COc1ccc(NC(=O)C(=O)NCC2CCN(C)CC2)c(OC)c1 | 0.0817 | 43.1% (inactive) | 70.1
COc1cn(CC(=O)Nc2cccc(C)c2C)c(CN2CCOCC2)cc1=O | 0.0306 | 11% (inactive) | 23.6
Cc1c(Cl)ccc2sc(N(Cc3ccccn3)C(=O)Cc3ccc(S(C)(=O)=O)cc3)nc12 | 0.0569 | 22.1% (inactive) | 54.5

SMILES | compound max-min signal | glutamate response, % of max | glutamate slope, % of max [%]
COc1cc(C)c(C)cc1S(=O)(=O)NCC(O)c1ccc(C(F)(F)F)cc1 (stereo not drawn) | 0.216 | 20.5% (active) | 36
O=S(=O)(NCC(O)c1ccsc1)c1cccs1 (stereo not drawn) | 0.105 | 47.4% (inactive) | 63.3
Cc1ccc(F)cc1NC(=O)CSc1ncc(S(=O)(=O)c2ccc(Cl)s2)c(N)n1 | 0.162 | 28.9% (inactive) | 52.4
Cc1cc(C(=O)Nc2nc(-c3cccs3)cs2)on1 | 0.0444 | 13.4% (inactive) | 25.9
CCNC(=O)CSc1nc(-c2ccccc2)c(NC(=O)CC2CCCC2)s1 | 0.0584 | 31.3% (inactive) | 44.8
COC(=O)N1CCC(CNC(=O)c2ccc(F)cc2)CC1 | 0.0851 | 46.6% (inactive) | 66.5
NS(=O)(=O)c1ccc(CNC(=O)Cc2csc(Nc3cccc(Cl)c3)n2)cc1 | 0.171 | 32.8% (inactive) | 56.3
O=C(CCSc1ccccc1)NCC1(c2cccs2)CCOCC1 | 0.0983 | 28% (inactive) | 50.4
CC(O)(CNC(=O)/C=C/c1ccccc1)c1ccccc1 (stereo not drawn) | 0.0976 | 44.2% (inactive) | 61.2
CCOC(=O)c1ccc(-n2c(C)c(C)n3c4c(=O)n(CC)c(=O)n(C)c4nc23)cc1 | 0.126 | 48.1% (inactive) | 62.4
Cc1cccc(C(=O)Nc2cccc(N3CCCC3=O)c2)c1 | 0.114 | 45.7% (inactive) | 67.6
COc1cc2nc(NC(=O)c3cc(C)no3)sc2cc1OC | 0.204 | 26.9% (inactive) | 48.6
Cc1ccc(S(=O)(=O)N2CCCCC2CCN)cc1 (stereo not drawn) | 0.0595 | 35.1% (inactive) | 57.7
COCCCn1c(C(=O)Nc2cccnc2)cc2c(=O)n(C)c(=O)n(C)c21 | 0.306 | 24.6% (active) | 44.9
Cc1cc(S(=O)(=O)NCC2(O)CCCC2)ccc1F | 0.0902 | 36% (inactive) | 60.8
CC(=O)c1ccc(C(=O)Nc2sc3c(c2-c2nc4ccccc4s2)CCN(C)C3)cc1 | 0.226 | 65.6% (active) | 85
O=S(=O)(CCCOc1ccc(F)cc1)NCCCc1ccccc1 | 0.118 | 50.6% (inactive) | 66.1
O=C(c1ccno1)N1CCN(c2nc3ccc([N+](=O)[O-])cc3s2)CC1 | 0.188 | 27.8% (active) | 50.2
CC(=O)c1ccc(NC(=O)CSc2ccc(NC(=O)c3ccco3)nn2)cc1 | 0.0373 | 24.5% (active) | 47
COc1ccc(SCC(=O)Nc2sc3c(c2C(N)=O)CCN(C(C)=O)C3)cc1 | 0.106 | 34.1% (inactive) | 58.5
COc1ccc(-n2nc3c(c2NC(=O)C(=O)NC2CCCC2)CS(=O)(=O)C3)cc1 | 0.0561 | 41.9% (inactive) | 51.3
O=C(c1ccc(Cl)s1)N1CCC(c2ccsc2)CC1 | 0.0754 | 43.8% (inactive) | 57
O=C(NC(C(=O)N1CCCCC1)C12CC3CC(CC(C3)C1)C2)c1ccc(F)cc1 (stereo not drawn) | 0.0524 | 56.1% (active) | 79.2
COc1ccccc1NC(=O)Cn1cc(-c2nnc(-c3ccco3)o2)c2ccccc21 | 0.137 | 42.8% (inactive) | 63.9
